In PubChem BioAssay (NCI) one finds growth data, which are given here for 14 molecules.

Each structure is given as a SMILES string. The panel holds about 83,000 compounds, 20% with a hit somewhere; the sample as a whole holds those more often.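 Note: values are percent growth. 100 is the growth of untreated cells, values between 100 and 0 indicate rising inhibition; between -100 and 0 indicates cell death.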 A number with no mark means an inactive call. The source made the active and inactive calls. The calls were made as follows: active = growth percent below 10; inactive = the rest.

Some test systems named below: NCI-H23 lung; NCI-H226 lung; NCI-H322M lung; HOP-62 NSCLC; NCI-H460 lung; HOP-92 NSCLC; NCI-H522 lung; A549/ATCC NSCLC; 786-0 renal; COLO 205 colon.
Common to all, as to experiment: NCI-60 one-dose screen, 48 h (100 = growth as untreated, 0 = no growth, -100 = all killed)
Conditions in all cases: 10 µM unless noted

With `Oc1c(CN2CCCC2)cc(COCc2ccc(Br)cc2)c2cccnc12`, the growth in the experiment on NCI-H23 lung was 20.7%; in the experiment with NCI-H226 lung it was -0.576% (active); in the experiment on NCI-H322M lung, -5.34% (active); with HOP-62 NSCLC, -4.92% (active); in the experiment on NCI-H460 lung, -21.8% (active); with HOP-92 NSCLC, 27.6%. The growth is -45% (active) with NCI-H522 lung, 4.92% (active) in the experiment with A549/ATCC NSCLC, -8.02% (active) in the experiment on 786-0 renal and 39.1% with COLO 205 colon.
Consider `NC(=N\N=C/c1ccccc1[N+](=O)[O-])/C(N)=N\N=C/c1ccccc1[N+](=O)[O-]`, for which the growth in the experiment on NCI-H23 lung was 104%; in the experiment with NCI-H226 lung, 107%; in the experiment with NCI-H322M lung it was 146%; with HOP-62 NSCLC, 94%; in the experiment on NCI-H460 lung it was 104%; with HOP-92 NSCLC it was 89%. Besides, the growth was 89.3% with NCI-H522 lung, 114% in the experiment on A549/ATCC NSCLC, 103% with 786-0 renal and 109% with COLO 205 colon.
As to `COc1ccc(C2C(c3nn[nH]n3)=C(N)Oc3c2ccc2ccccc32)cc1` (stereo not given), the growth was 69.1% in the experiment on NCI-H23 lung; 82.4% with NCI-H226 lung; 85.1% in the experiment on NCI-H322M lung; 70.3% in the experiment with HOP-62 NSCLC; 53.7% with NCI-H460 lung; 77.1% in the experiment with HOP-92 NSCLC. In addition, the growth with NCI-H522 lung was 23.9%; in the experiment with A549/ATCC NSCLC, 72.5%; in the experiment on 786-0 renal, 79.2%; with COLO 205 colon, 92.5%.
In the case of `C=C(C)[C@@H]1CC[C@]2(C)[C@H](CC=C3[C@@H]4CC(C)(C)CC[C@]4(C(N)=O)CC[C@]32C)[C@@]1(C)CCC#N`, the growth was 27.9% in the experiment on NCI-H23 lung; 49.7% in the experiment with NCI-H226 lung; 72.1% with NCI-H322M lung; 56.7% with HOP-62 NSCLC; 12.8% in the experiment with NCI-H460 lung; 32% in the experiment with HOP-92 NSCLC. For the same molecule, the growth in the experiment with NCI-H522 lung was 7.77% (active); with A549/ATCC NSCLC, 17.6%; with 786-0 renal it was 26.1%; in the experiment with COLO 205 colon, -12.1% (active).
For the molecule `O=C1/C(=C\c2c[nH]c3ccccc23)c2ccccc2N1c1c(Cl)cccc1Cl`, the growth was -80.1% (active) in the experiment on NCI-H23 lung; 14.7% in the experiment on NCI-H226 lung; 18.8% with NCI-H322M lung; 19.6% with HOP-62 NSCLC; -89.5% (active) in the experiment on NCI-H460 lung; -13.7% (active) in the experiment with HOP-92 NSCLC. Further, the growth in the experiment on NCI-H522 lung is -57.9% (active); with A549/ATCC NSCLC, 0.113% (active); in the experiment on 786-0 renal it was -37.7% (active); in the experiment on COLO 205 colon it was -100% (active).
As for `O=C(NC(Cc1nnc2n(Cc3ccccc3)c(=O)c3c4c(sc3n12)CCCC4)c1ccc(Cl)cc1)c1ccccc1` (stereo not given), the growth was 82.2% in the experiment on NCI-H23 lung; 97.6% with NCI-H226 lung; 108% in the experiment on NCI-H322M lung; 77.2% with HOP-62 NSCLC; 101% in the experiment with NCI-H460 lung; 76.8% with HOP-92 NSCLC. Further, the growth with NCI-H522 lung was 75.8%; in the experiment with A549/ATCC NSCLC, 98.9%; in the experiment with 786-0 renal, 38.3%; with COLO 205 colon it was 106%.
Regarding `O=C(COc1ccc(/C=C2\Oc3ccccc3C2=O)cc1)Nc1nc2c(s1)CCCC2`, the growth in the experiment with NCI-H23 lung is 45.1%; with NCI-H226 lung, 84.3%; in the experiment with NCI-H322M lung, 115%; with HOP-62 NSCLC, 44.2%; in the experiment with NCI-H460 lung it was 99.5%; in the experiment on HOP-92 NSCLC it was -90.1% (active). Moreover, the growth in the experiment on NCI-H522 lung is -74.9% (active); with A549/ATCC NSCLC, 73.2%; in the experiment on 786-0 renal, 20%; in the experiment with COLO 205 colon, 102%.
Turning to `COc1ccc2[nH]c(O)c(C(=Nc3ccc(N(C)C(=O)CN4CCN(C)CC4)cc3)c3ccccc3)c2c1`, the growth is 21.2% in the experiment with NCI-H23 lung; 29% with NCI-H226 lung; 61.1% with NCI-H322M lung; 23.5% in the experiment on HOP-62 NSCLC; 15.3% in the experiment with NCI-H460 lung; 12.7% with HOP-92 NSCLC. Further, the growth is 67.2% with NCI-H522 lung, 24.2% in the experiment on A549/ATCC NSCLC, 42.4% with 786-0 renal and -6.6% (active) in the experiment on COLO 205 colon.
With `COc1cc(N2C(=O)c3nccnc3C2=O)cc(OC)c1OC`, the growth in the experiment with NCI-H23 lung is 99.6%; with NCI-H226 lung, 114%; in the experiment on NCI-H322M lung, 99.7%; with HOP-62 NSCLC it was 95.9%; with NCI-H460 lung it was 111%; in the experiment with HOP-92 NSCLC it was 89.9%. Further, the growth in the experiment on NCI-H522 lung was 95.2%; in the experiment with A549/ATCC NSCLC it was 105%; in the experiment on 786-0 renal, 97.1%; in the experiment with COLO 205 colon it was 111%.
With `CCN(CC)CCN1CC(O)=C(c2nc(-c3ccc(Cl)cc3)cs2)C1=N`, the growth in the experiment with NCI-H23 lung is 65.2%; in the experiment with NCI-H226 lung, 99.2%; in the experiment on NCI-H322M lung, 15.6%; in the experiment with HOP-62 NSCLC, -53.3% (active); in the experiment on NCI-H460 lung it was 8.48% (active); in the experiment on HOP-92 NSCLC it was -44.3% (active). Moreover, the growth with NCI-H522 lung was 49.8%; with A549/ATCC NSCLC it was 46.8%; with 786-0 renal it was -68.5% (active); in the experiment on COLO 205 colon it was -58.3% (active).
As for `CC(=O)O[C@]1(C(C)=O)CCC2C3C[C@H](C)C4=CC(=O)CC[C@]4(C)C3CC[C@@]21C` (stereo not given in full), the growth is 96.2% in the experiment on NCI-H23 lung; 73.6% in the experiment on NCI-H226 lung; 95.7% with NCI-H322M lung; 94.6% in the experiment on HOP-62 NSCLC; 103% with NCI-H460 lung; 89.9% in the experiment with HOP-92 NSCLC. Besides, the growth with NCI-H522 lung is 74.8%; in the experiment with A549/ATCC NSCLC, 73.3%; with 786-0 renal it was 97.4%; with COLO 205 colon, 104%.
With `CCCCOc1nc2ccccc2cc1C1CNC(=O)c2ccccc2N1` (stereo not given), the growth with NCI-H23 lung is 23.8%; in the experiment on NCI-H226 lung it was 0.702% (active); with NCI-H322M lung it was 47.2%; in the experiment on HOP-62 NSCLC, 23%; with NCI-H460 lung, 6.89% (active); with HOP-92 NSCLC, 48.9%. For the same molecule, the growth with NCI-H522 lung is -13.6% (active); with A549/ATCC NSCLC it was 19.9%; with 786-0 renal it was 26.2%; in the experiment on COLO 205 colon, 9.84% (active).
Regarding `N#CC1=C(/N=C/c2ccccc2)Oc2c(ccc3ccccc23)C1c1ccccc1` (stereo not given), the growth in the experiment on NCI-H23 lung is 28.6%; with NCI-H226 lung it was 52.9%; in the experiment on NCI-H322M lung, 45.6%; in the experiment with HOP-62 NSCLC, 21.1%; with NCI-H460 lung, 11.6%; in the experiment with HOP-92 NSCLC, 50.4%. Moreover, the growth in the experiment on NCI-H522 lung was -4.7% (active); with A549/ATCC NSCLC, 21%; in the experiment with 786-0 renal, 23.2%; in the experiment on COLO 205 colon, -23.2% (active).
For `CNC(=O)CCN1CCN(CC/C=C2\c3ccccc3Sc3ccc(Cl)cc32)CC1`, the growth with NCI-H23 lung is 91%; with NCI-H226 lung it was 121%; with NCI-H322M lung, 74.8%; in the experiment with HOP-62 NSCLC, 102%; with NCI-H460 lung it was 92.6%; in the experiment on HOP-92 NSCLC, -4.86% (active). In addition, the growth with NCI-H522 lung was 85%; in the experiment on A549/ATCC NSCLC, -27.4% (active); in the experiment on 786-0 renal, 75.9%; with COLO 205 colon it was 85.8%.
